# Sampled rows, rich in hits. Any-hit rate of the full collection: about 2.8%.
# PP5 primary = inhibitors of human protein phosphatase 5 (PP5). P53041. purified PP5c, OMFP substrate fluorescence. inhibition, % at 6.7 µM. hit rate 0.18% among 320,000;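 active = inhibition above the campaign's mean inhibition across all tested compounds plus 3 SD, cut at about 9.5% in these data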;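 note: 0% = DMSO only and 100% = 100 µM cantharidin control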
# Exocytosis inh = lytic granule exocytosis inhibition | TALL-104 LAMP-1 surface exposure, flow cytometry; cells stimulated with thapsigargin and PMA | inhibition, % at 10 µM | hit rate 0.66% among 360,000 | AID 651702;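 active = inhibition above about 55%, limit read from the data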
# PP1 counter = blocks human PP1-alpha phosphatase, a PP5 counter-screen; P62136; purified PP1alpha, OMFP fluorescence; inhibition, % at 6.7 µM; hit rate 0.9% among 320,000; AID 2235;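 active = inhibition above the mean inhibition of all tested compounds plus 3 SD, computed separately for each screening campaign, cut at about 15% in these data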
# Target sequence (P62136 whole entry, looked up): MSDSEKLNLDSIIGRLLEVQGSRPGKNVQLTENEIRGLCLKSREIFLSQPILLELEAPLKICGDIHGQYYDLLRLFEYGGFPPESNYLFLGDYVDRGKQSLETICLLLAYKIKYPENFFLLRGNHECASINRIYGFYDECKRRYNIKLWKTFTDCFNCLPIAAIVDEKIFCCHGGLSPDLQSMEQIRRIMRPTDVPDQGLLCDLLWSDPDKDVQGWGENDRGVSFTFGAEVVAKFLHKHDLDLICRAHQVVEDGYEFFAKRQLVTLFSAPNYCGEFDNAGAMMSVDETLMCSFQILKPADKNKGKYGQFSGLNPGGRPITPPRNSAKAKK
# SKKanGAS inh = SKKanGAS growth inhibition. inhibition, % at 7.5 µM. S. pyogenes SKKanGAS, kanamycin growth, BacTiter-Glo, 6 h. hit rate 1.3% among 300,000. AID 1662;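 active = mean replicate score, as percent of positive control median, at least 50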;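 note: strain carries kanamycin resistance gene driven by streptokinase promoter and grows in 40 µg/ml kanamycin; loss of luminescence reflects streptokinase promoter inhibition or plain growth inhibition; 0% = median of DMSO wells and 100% = positive control at its reference dose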
# IDE inh = inhibitors of human insulin-degrading enzyme in cells; AID 434962; HEK cells, FAbetaB cleavage, fluorescence polarization; inhibition, % at 5.59 µM; hit rate 0.41% among 320,000;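 active = percent inhibition above the average of all tested compounds plus 3 SD, set per screening campaign, cut at about 16% in these data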;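 note: IDE supplied by intact live HEK cells; FP after avidin binding of uncleaved biotin substrate so inhibition keeps polarization high; 0% = DMSO wells and 100% = 60 µM reference IDE inhibitor Ii1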
# IDE cell activ = boosts human insulin-degrading enzyme activity in HEK cells; P14735; FAbeta-B cleavage, fluorescence polarization; 0% vehicle, 100% cell-free pure enzyme wells; hit rate 0.073% among 340,000; activation, % at 5.96 µM; AID 493087;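 active = activation above the mean of all tested compounds plus 3 SD, set per screening campaign, cut at about 17% in these data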
# An asterisk follows results filed as active; / = no result given.
SMILES,PP5 primary,Exocytosis inh,PP1 counter,SKKanGAS inh,IDE inh,IDE cell activ
O=C(Nc1scc(-c2ccc(Br)cc2)c1C(=O)O)c1ccccc1F,0,6,2,78*,-1,5
O=C(NNC1=Nc2ccccc2SC1)c1ccc(F)cc1,1,0,-4,69*,0,6
O=C(NC(=S)N1CCOCC1)c1cn(-c2ccccc2)nc1-c1ccc(F)cc1,4,18,2,/,1,1
O=C(c1ccc(Cl)c(Cl)c1)N1CCC(=O)N(C(COCc2ccc(Cl)cc2)Cc2ccccc2)CC1 (centres undefined),5,-15,11,51*,3,2
CCn1c(SCC(=O)NC2CC2)nc2ccccc21,/,-2,/,/,/,/
Cn1c(-c2c(N)n(CCCc3ccccc3)c3nc4ccccc4nc23)nc2ccccc21,/,6,/,113*,/,10
O=C(NC1CCCCC1)c1sc(=S)n2c1[nH]c(=O)c1ccccc12,1,3,0,60*,5,-2
Cc1ccc(C(=O)/C=C/C(=O)c2ccc(C)cc2)cc1,1,19,2,62*,3,-2
O=C(c1ccc(Cn2cc([N+](=O)[O-])cn2)o1)N1CCCCCC1,0,-3,-5,23,2,4
Cc1cc(NC(=O)c2sccc2C)n(-c2nc3ccccc3[nH]2)n1,5,-1,3,63*,2,0
Cc1ccc(C=NNc2nc3c([nH]2)c(=O)n(C)c(=O)n3C)cc1,/,84*,/,/,/,-4
Cc1cccc(C)c1NC(=O)CN(C)C(=O)c1ccc(NS(=O)(=O)c2ccc3[nH]c(=O)[nH]c3c2)cc1,-1,4,-3,8,0,-2
Cc1ccc(C)c(CN2CCCN(Cc3cc(C)ccc3C)S2(=O)=O)c1,2,12,-3,72*,-3,1
CCCn1c(N)c(C(=O)CN(C)CC(=O)Nc2c(Cl)cccc2Cl)c(=O)[nH]c1=O,1,-6,4,/,-3,3
FC(F)(F)Oc1ccc(NC(=S)Nc2ccc(OC(F)(F)F)cc2)cc1,2,-7,1,72*,4,-3
COC(=O)c1c(NC(=O)CN2C(=O)C(=O)N(C(C)C)C2=O)sc(C)c1C,2,-3,-1,/,-2,2
O=C(CCCN1C(=O)/C(=C\c2cccs2)SC1=S)Nc1cc([N+](=O)[O-])ccc1O,1,0,-1,73*,8,4
CCOC(=O)c1c2c(n(C)c1C)C(=O)C(=O)c1ccc(Br)cc1-2,2,2,5,59*,6,5
CC1(C(=O)NS(=O)(=O)c2ccc(Cl)cc2)CCN1C(=O)CCc1ccccc1 (centres undefined),/,5,/,/,/,/
Cc1nn(-c2ccc(F)cc2)c(Cl)c1/C=N/NC(=O)c1cccs1,-1,-2,1,-1,4,-2
Cc1ccccc1-c1nc2c3ccccc3nc(=S)n2[nH]1,-2,2,0,94*,-5,-2
CCC(CC)Nc1ccc(C(CC(N)=O)NC(=O)Cc2cccc3ccccc23)cc1[N+](=O)[O-] (centres undefined),2,-5,17*,3,1,4
CC1CCCN(S(=O)(=O)c2cccc(C(=O)NCCCN3CCCC3=O)c2)C1 (centres undefined),/,-5,/,/,/,/
Cc1cc(=O)[nH]c(-c2cccnc2)n1,-2,0,-1,3,0,5
O=C(Nc1ccc(Cl)cc1)c1cc2c(cc1O)[nH]c1ccccc12,0,21,9,100*,-6,5
SMILES,PP5 primary,Exocytosis inh,PP1 counter,SKKanGAS inh,IDE inh,IDE cell activ
COc1ccc(OC)c(/C=C(\C)C(=O)c2c(C)cc(C)[nH]c2=O)c1,-1,8,-1,1,2,0
CCN(CC(=O)NC1CCS(=O)(=O)C1)Cc1nc2c(Br)cc(Br)cc2c(=O)[nH]1 (centres undefined),0,0,-3,6,3,2
CCCN1CCc2c(sc(NC(=O)c3ccc(S(=O)(=O)N4CCN(C(=O)OCC)CC4)cc3)c2C(N)=O)C1,6,-2,1,57*,11,-8
O=C(CCNC(=O)N1CC(=O)Nc2ccccc21)NCc1ccccc1,/,0,/,/,/,/
Cc1cc[n+](C2=C([O-])c3ccccc3C(=O)/C2=N\S(=O)(=O)c2cccs2)cc1C,4,-4,0,19,2,4
COc1ccc(-c2[nH]c(-c3ccc(Cl)cc3)nc2SCC(=O)Nc2nccs2)cc1,5,-4,16*,17,5,6
Cc1cc(C)cc(NS(=O)(=O)c2ccc3[nH]cc(C(=O)N4CCc5ccccc54)c(=O)c3c2)c1,1,-5,7,10,1,0
O=C(O)c1ccsc1Cc1cccs1,/,-2,/,/,/,/
CCOc1cc(CNCCO)cc(Br)c1OCc1ccccc1Cl,-1,11,6,-1,-3,-2
O=C(COC(=O)c1ccc([N+](=O)[O-])s1)NCc1ccccc1,3,-2,1,3,11,2
S=C(Nc1cccc(Cl)c1)N(CCCN1CCCC1)Cc1cccn1Cc1ccc(Cl)cc1,0,85*,6,-21,5,8
O=c1cc(N2CCCCC2)c(-c2ccccc2)nn1Cc1c(Cl)cccc1Cl,2,4,9,107*,2,-2
O=C(Nc1ccc(Cl)cc1)c1csc(Cc2ccccc2)n1,1,3,3,-13,-1,5
COC(=O)c1sc(-c2ccc(C(C)(C)C)cc2)cc1NC(=O)CSCC(=O)O,0,10,7,57*,2,7
CCCCCCCCCCCCC/C=C/[C@@H](O)[C@@H](N)CO,3,53,4,94*,-3,-6
Cn1ccsc1=NC(=O)c1cccc(C#N)c1,-3,-5,4,-14,-4,0
O=S(=O)(NCC[C@@H]1CC[C@H](NS(=O)(=O)c2cccc(F)c2)[C@@H](CO)O1)c1cccc(F)c1,/,-2,/,/,/,/
COc1ccc(NC(=O)/C=C/c2c(Cl)nc3ccccn23)cc1,5,-3,-6,-10,4,-1
Cc1ccc(/C=C2\SC(N3CCN(C(c4ccccc4)c4ccccc4)CC3)=NC2=O)o1,2,20,17*,18,-1,-4
O=C(N=C1SC2CS(=O)(=O)CC2N1c1ccc(Cl)cc1Cl)C1CC1 (centres undefined),1,-3,-1,1,1,-1

# Screens deposited in PubChem BioAssay by several laboratories.
